Test results as given in the supplement of paper PMC6555819.

Tests used:
Test in all cases: PBM binding z-score (relative to random genomic background probes); higher = stronger binding; sequences stand for … in GC…GCGATTGACAGCGTAGAATGAAGG
[1] = system: FXR:RXRa (NR concentration 270 nM, RXRa partner concentration 90 nM)
In short: (§1)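 Custom Agilent 4×180K protein-binding microarrays carried double-stranded probes. Their 34-nt variable regions held direct-repeat seeds, single-nucleotide variants, half-site ablations and random human genomic background sequences. Arrays were incubated 1 h with ligand-free nuclear receptor dimers in PBS pH 7.4, 2% milk, 0.02% Triton X-100, 1 mM DTT, 0.2 mg/mL BSA and 0.4 mg/ml salmon testes DNA. Antibodies against each partner (one per run) detected binding, and scanned fluorescence was regression-normalized. Binding z-scores use random background probes as reference.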

[2] = system: LXRa:RXRa (NR concentration 270 nM, RXRa partner concentration 90 nM)
In short: as §1

[3] = system: LXRa homodimer (NR concentration 270 nM)
In short: as §1

[4] = system: LXRb:RXRa (NR concentration 270 nM, RXRa partner concentration 90 nM)
In short: as §1

[5] = system: LXRb homodimer (NR concentration 270 nM)
In short: as §1

[6] = system: PPARa:RXRa (NR concentration 270 nM, RXRa partner concentration 90 nM)
In short: as §1

[7] = system: PPARg:RXRa (NR concentration 180 nM, RXRa partner concentration 90 nM)
In short: as §1

[8] = system: PPARg:RXRa 270nM:90nM, anti-RXR (NR concentration 270 nM, RXRa partner concentration 90 nM)
In short: as §1

[9] = system: PPARg:RXRa 30nM:10nM, anti-RXR (NR concentration 30 nM, RXRa partner concentration 10 nM)
In short: as §1

[10] = system: PPARg:RXRa 90nM:30nM, anti-RXR (NR concentration 90 nM, RXRa partner concentration 30 nM)
In short: as §1

[11] = system: PPARg:RXRa DBDmut IVT, anti-RXR (DBD mutation: RXRa K156A/R161A, NR concentration 270 nM, RXRa partner concentration 90 nM)
In short: as §1

[12] = system: PPARg:RXRa IVT, anti-PPARg (NR concentration 270 nM, RXRa partner concentration 90 nM)
In short: as §1

[13] = system: PPARg DBDmut:RXRa IVT, anti-PPARg (DBD mutation: PPARg1 K132A/R137A, NR concentration 270 nM, RXRa partner concentration 90 nM)
In short: as §1

[14] = system: PPARg DBDmut IVT, anti-PPARg (DBD mutation: PPARg1 K132A/R137A, NR concentration 270 nM)
In short: as §1

[15] = system: PPARg homodimer (NR concentration 180 nM)
In short: as §1

[16] = system: PXR:RXRa (NR concentration 270 nM, RXRa partner concentration 90 nM)
In short: as §1

[17] = system: PXR homodimer (NR concentration 270 nM)
In short: as §1

[18] = system: RARa:RXR (NR concentration 270 nM, RXRa partner concentration 90 nM)
In short: as §1

[19] = system: RARa homodimer (NR concentration 270 nM)
In short: as §1

[20] = system: RARb:RXRa (NR concentration 270 nM, RXRa partner concentration 90 nM)
In short: as §1

Sequence: TTACCACGGTGAAGGTCGTTGATCCCTCTGTAGA
- PBM binding z-score [1]: 1.28
- PBM binding z-score [2]: 1.71
- PBM binding z-score [3]: 0.151
- PBM binding z-score [4]: 1.26
- PBM binding z-score [5]: -0.41
- PBM binding z-score [6]: 1.57
- PBM binding z-score [7]: 0.322
- PBM binding z-score [8]: 1.94
- PBM binding z-score [9]: 0.678
- PBM binding z-score [10]: 1.24
- PBM binding z-score [11]: 0.157
- PBM binding z-score [12]: 1.1
- PBM binding z-score [13]: -0.118
- PBM binding z-score [14]: -0.0664
- PBM binding z-score [15]: 0.191
- PBM binding z-score [16]: 1.13
- PBM binding z-score [17]: 0.169
- PBM binding z-score [18]: 1.59
- PBM binding z-score [19]: -0.497
- PBM binding z-score [20]: 1.17

Sequence: AGAATGAGGTTCAGATCAGGGAAACAGAATACAT
- PBM binding z-score [1]: 0.604
- PBM binding z-score [2]: 0.299
- PBM binding z-score [3]: -0.377
- PBM binding z-score [4]: 0.614
- PBM binding z-score [5]: -0.379
- PBM binding z-score [6]: 1.14
- PBM binding z-score [7]: 0.585
- PBM binding z-score [8]: -0.121
- PBM binding z-score [9]: 0.313
- PBM binding z-score [10]: 0.345
- PBM binding z-score [11]: -0.151
- PBM binding z-score [12]: 0.433
- PBM binding z-score [13]: 1.08
- PBM binding z-score [14]: 0.118
- PBM binding z-score [15]: 0.165
- PBM binding z-score [16]: 0.507
- PBM binding z-score [17]: 0.222
- PBM binding z-score [18]: 1.41
- PBM binding z-score [19]: 0.488
- PBM binding z-score [20]: 0.706

Sequence: ACTAGCCGGCCAAGTTTGGGTCACTCAAACAAAG
- PBM binding z-score [1]: 0.307
- PBM binding z-score [2]: 0.194
- PBM binding z-score [3]: -0.183
- PBM binding z-score [4]: 0.789
- PBM binding z-score [5]: -0.664
- PBM binding z-score [6]: 1.32
- PBM binding z-score [7]: -0.0659
- PBM binding z-score [8]: -0.198
- PBM binding z-score [9]: -1.03
- PBM binding z-score [10]: -0.301
- PBM binding z-score [11]: -0.561
- PBM binding z-score [12]: 0.67
- PBM binding z-score [13]: -0.942
- PBM binding z-score [14]: -0.912
- PBM binding z-score [15]: 0.449
- PBM binding z-score [16]: 0.729
- PBM binding z-score [17]: -0.476
- PBM binding z-score [18]: 1.25
- PBM binding z-score [19]: -0.454
- PBM binding z-score [20]: 1.5

Sequence: CGGCAAAGTTCAAGGTAACGTAACAGAAAGCAGC
- PBM binding z-score [1]: 6.25
- PBM binding z-score [2]: 5.26
- PBM binding z-score [3]: 1.74
- PBM binding z-score [4]: 3.16
- PBM binding z-score [5]: -0.0277
- PBM binding z-score [6]: 4.47
- PBM binding z-score [7]: 3.94
- PBM binding z-score [8]: 4.6
- PBM binding z-score [9]: 1.59
- PBM binding z-score [10]: 3.43
- PBM binding z-score [11]: 0.813
- PBM binding z-score [12]: 1.56
- PBM binding z-score [13]: -1.51
- PBM binding z-score [14]: -0.284
- PBM binding z-score [15]: 2.12
- PBM binding z-score [16]: 4.05
- PBM binding z-score [17]: 2.11
- PBM binding z-score [18]: 3.29
- PBM binding z-score [19]: 0.805
- PBM binding z-score [20]: 5.04

Sequence: GCTTGTAGATCAATGTTAAGAAAGACTAAGCTAA
- PBM binding z-score [1]: -0.421
- PBM binding z-score [2]: -0.43
- PBM binding z-score [3]: -0.434
- PBM binding z-score [4]: -0.517
- PBM binding z-score [5]: -0.377
- PBM binding z-score [6]: -0.584
- PBM binding z-score [7]: -0.00589
- PBM binding z-score [8]: -0.385
- PBM binding z-score [9]: -0.425
- PBM binding z-score [10]: -0.416
- PBM binding z-score [11]: 1.38
- PBM binding z-score [12]: 0.377
- PBM binding z-score [13]: -0.235
- PBM binding z-score [14]: 0.113
- PBM binding z-score [15]: -0.551
- PBM binding z-score [16]: -0.629
- PBM binding z-score [17]: -0.348
- PBM binding z-score [18]: -0.432
- PBM binding z-score [19]: -0.306
- PBM binding z-score [20]: -0.399

Sequence: TTGCCTAGGTCATGCGGGCCAGTATAGTGTCGGC
- PBM binding z-score [1]: 4.05
- PBM binding z-score [2]: 2.72
- PBM binding z-score [3]: 0.0559
- PBM binding z-score [4]: 1.52
- PBM binding z-score [5]: -0.792
- PBM binding z-score [6]: 3.42
- PBM binding z-score [7]: 2.01
- PBM binding z-score [8]: 2.28
- PBM binding z-score [9]: -0.182
- PBM binding z-score [10]: 1.06
- PBM binding z-score [11]: 1.47
- PBM binding z-score [12]: 2.82
- PBM binding z-score [13]: 0.433
- PBM binding z-score [14]: -0.575
- PBM binding z-score [15]: 0.753
- PBM binding z-score [16]: 1.39
- PBM binding z-score [17]: -0.692
- PBM binding z-score [18]: 2.31
- PBM binding z-score [19]: -0.448
- PBM binding z-score [20]: 3.82

Sequence: GCGACTGGGGCATCAGCAGGATACCATAACTTAA
- PBM binding z-score [1]: -0.587
- PBM binding z-score [2]: -0.962
- PBM binding z-score [3]: -0.678
- PBM binding z-score [4]: -0.508
- PBM binding z-score [5]: -0.969
- PBM binding z-score [6]: 0.0763
- PBM binding z-score [7]: 0.883
- PBM binding z-score [8]: 0.422
- PBM binding z-score [9]: -0.491
- PBM binding z-score [10]: -0.212
- PBM binding z-score [11]: 3.9
- PBM binding z-score [12]: 2.61
- PBM binding z-score [13]: -1.01
- PBM binding z-score [14]: -0.959
- PBM binding z-score [15]: -0.175
- PBM binding z-score [16]: -0.691
- PBM binding z-score [17]: -0.304
- PBM binding z-score [18]: -0.475
- PBM binding z-score [19]: -0.756
- PBM binding z-score [20]: 0.233

Sequence: TCAGACCGGTGAAGGTAACTCAGGTACGCAGTCG
- PBM binding z-score [1]: 0.557
- PBM binding z-score [2]: 1.33
- PBM binding z-score [3]: -0.308
- PBM binding z-score [4]: 0.535
- PBM binding z-score [5]: -0.714
- PBM binding z-score [6]: 0.614
- PBM binding z-score [7]: 0.21
- PBM binding z-score [8]: 1.47
- PBM binding z-score [9]: 3.08
- PBM binding z-score [10]: 2.23
- PBM binding z-score [11]: 1.9
- PBM binding z-score [12]: 0.032
- PBM binding z-score [13]: -0.824
- PBM binding z-score [14]: -0.847
- PBM binding z-score [15]: -0.31
- PBM binding z-score [16]: 0.238
- PBM binding z-score [17]: -0.147
- PBM binding z-score [18]: 0.303
- PBM binding z-score [19]: -0.254
- PBM binding z-score [20]: 0.335

Sequence: CCGACTGGGGCATAAGGTTACCATAAGCCAGCCC
- PBM binding z-score [1]: 0.197
- PBM binding z-score [2]: 1.68
- PBM binding z-score [3]: -0.354
- PBM binding z-score [4]: 0.645
- PBM binding z-score [5]: -1.33
- PBM binding z-score [6]: 1.75
- PBM binding z-score [7]: 2.29
- PBM binding z-score [8]: 3.15
- PBM binding z-score [9]: 0.853
- PBM binding z-score [10]: 2.5
- PBM binding z-score [11]: 2.93
- PBM binding z-score [12]: 3.01
- PBM binding z-score [13]: -0.979
- PBM binding z-score [14]: -1.34
- PBM binding z-score [15]: 0.447
- PBM binding z-score [16]: 0.164
- PBM binding z-score [17]: -0.32
- PBM binding z-score [18]: 1.11
- PBM binding z-score [19]: -0.464
- PBM binding z-score [20]: 1.66
